Compound activity from PubChem.
The list is not random: actives were taken first. Their share in the collection is about 0.74%.
pCIP destab = compounds decreasing mouse p/CIP protein stability. AID 1984. decrease of EGFP signal, % at 10 µM. 0.01% of 290,000 active. F442A p/CIP-EGFP cells, EGFP fluorescence, 16 h;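 active means EGFP signal decrease of at least 30% at 10 µM or well 3 SD below plate mean, unless failing retest; inactive means the rest, including hits failing retest or dose response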
Redox H2O2 prof = compounds producing H2O2 with reducing agent – biochemical, NIH compound library profiling, artefact control for MLSCN library redox annotation, primary screen | DTT-dependent redox cycling H2O2, phenol red/HRP absorbance; 100% = 100 µM peroxide control, 0% = buffer | activation, % at 10 µM | 0.03% of 200,000 active;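 active means activation of at least 50% relative to the plate's high and low controls in the primary single-dose screen; inactive means activation below 50%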;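 further: compound incubated with DTT at 0.8 mM final as the reducing agent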
TbHK1 inh = blocks Trypanosoma brucei hexokinase 1 activity | recombinant TbHK1, G6PDH-coupled NADH A340 | inhibition, % at 10 µM | 0.11% of 220,000 active;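 active means inhibition of 50% or more in the single-dose primary screen; inactive means inhibition below 50%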
p97 inhibitor = human p97 ATPase inhibition; P55072; recombinant p97 ATPase, Kinase-Glo ATP luminescence, 3 h; inhibition, % at 8 µM; 0.42% of 220,000 active; AID 1481; in the data active means inhibition above about 15%;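 further: 0% = DMSO vehicle and 100% = wells lacking enzyme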
Target sequence (P55072 whole entry, looked up): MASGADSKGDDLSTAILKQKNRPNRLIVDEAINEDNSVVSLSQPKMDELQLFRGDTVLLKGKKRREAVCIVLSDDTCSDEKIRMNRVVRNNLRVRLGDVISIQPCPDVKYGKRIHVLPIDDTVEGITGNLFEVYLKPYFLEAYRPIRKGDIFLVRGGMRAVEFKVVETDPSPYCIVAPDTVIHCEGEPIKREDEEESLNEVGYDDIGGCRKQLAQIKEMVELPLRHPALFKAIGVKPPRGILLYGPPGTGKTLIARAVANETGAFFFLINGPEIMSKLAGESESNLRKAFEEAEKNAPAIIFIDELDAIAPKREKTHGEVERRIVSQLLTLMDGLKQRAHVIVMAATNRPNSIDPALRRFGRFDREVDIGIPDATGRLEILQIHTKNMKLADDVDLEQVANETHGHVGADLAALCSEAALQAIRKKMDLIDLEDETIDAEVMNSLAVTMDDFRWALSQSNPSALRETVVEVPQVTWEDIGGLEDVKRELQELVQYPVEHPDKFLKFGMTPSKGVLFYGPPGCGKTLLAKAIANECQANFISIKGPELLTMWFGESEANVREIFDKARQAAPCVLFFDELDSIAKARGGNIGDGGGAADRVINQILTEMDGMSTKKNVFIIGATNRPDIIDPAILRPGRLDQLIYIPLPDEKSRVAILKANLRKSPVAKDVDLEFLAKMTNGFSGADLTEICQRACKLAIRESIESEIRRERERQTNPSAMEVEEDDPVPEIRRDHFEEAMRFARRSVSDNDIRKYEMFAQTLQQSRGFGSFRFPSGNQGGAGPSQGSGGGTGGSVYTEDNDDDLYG
Furin inh = blocks human furin protease activity. inhibition, % at 20 µM or 30 µM. 0.061% of 220,000 active. purified furin, fluorogenic substrate cleavage. AID 463115; in the data active means inhibition above about 25%
HMGR II inh = E. faecalis class II HMG-CoA reductase inhibition; purified E. faecalis HMGR, NADPH absorbance 340 nm kinetic; 0.41% of 190,000 active; inhibition, % at 10 µM;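 active means inhibition above a set limit, the median over all tested compounds plus 3 SD, cut at about 9.5% in these data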;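 further: enzyme runs in reverse so mevalonate oxidation gives rising NADPH absorbance; 0% = complete reaction with DMSO and 100% = background rate lacking mevalonate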
DTT redox conf = confirmation of DTT-dependent redox cycling H2O2 generators; shares compounds with Redox H2O2 prof; phenol red-HRP absorbance; EC50, µM; 40% of 60 active; AID 1234;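 active means EC50 under a set limit for hydrogen peroxide production with the reducing agent DTT present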
G6PDH ctr = counter-screen for TbHK1 inhibitors: Leuconostoc G6PDH inhibition. 7% of 210 active. shares compounds with TbHK1 inh. inhibition, % at 10 µM. purified G6PDH, NADH absorbance, 1 h;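 active means at least 50% inhibition in the glucose-6-phosphate dehydrogenase coupled counterscreen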
TbHK1 rescreen = confirmation of Trypanosoma brucei hexokinase 1 inhibitors; shares compounds with TbHK1 inh; recombinant TbHK1, G6PDH-coupled NADH A340 absorbance; inhibition, % at 10 µM; 10% of 210 active; AID 2560;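 active means inhibition of at least 50% in both of the two screening runs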;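 further: 0% and 100% set by the maximum and minimum signal control wells on each plate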
p97 confirm = human p97 ATPase inhibition, confirmation; shares compounds with p97 inhibitor; recombinant p97 ATPase, Kinase-Glo ATP luminescence; inhibition, % at 8 µM; 44% of 760 active;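 active means percent inhibition of p97 ATPase above a set limit, the primary screen's mean plus 3 SD, cut at about 15% in these data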;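 further: 0% = DMSO wells and 100% = wells lacking p97 protein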
The depositor's hits bear a star; nt = no result given.

SMILES | pCIP destab | Redox H2O2 prof | TbHK1 inh | p97 inhibitor | Furin inh | HMGR II inh | DTT redox conf | others
CCCCN(Cc1cc2cccc(C)c2[nH]c1=O)S(C)(=O)=O | -14 | nt | -18 | -1 | -5 | nt | nt
COc1ccc(-c2nc(C3CCCCC3)no2)cc1OC | -28 | 1 | 64* | 2 | 0 | -4 | nt | G6PDH ctr=-12;TbHK1 rescreen=-5
CC(C)(CNc1ccc([N+](=O)[O-])cc1Cl)N1CCOCC1 | -5 | nt | nt | nt | nt | nt | nt
CCC(C)COC(=O)C(C#N)c1nc2ccccc2nc1N1CCCCC1 (stereo not drawn) | -17 | -1 | 56* | 0 | 4 | 1 | nt | G6PDH ctr=-12;TbHK1 rescreen=18
CCOc1ccc(CN2CCN(Cc3cccn3-c3nccs3)CC2CCO)cc1 (stereo not drawn) | -15 | nt | -4 | -9 | -11 | nt | nt
CC(C)c1ccc(OCC(=O)NC2=NCCS2)cc1 | -11 | -1 | 0 | 2 | -18 | -3 | nt
COC1=C(N)C(=O)c2nc(-c3nc(C(=O)O)c(C)c(-c4ccc(OC)c(OC)c4O)c3N)ccc2C1=O | 15 | 132* | -6 | 4 | -2 | -3 | 1.5*
Cn1nc(-c2ccc(Cl)cc2)nc2c(=O)n(C)c(=O)nc1-2 | -8 | 170* | 79* | 38* | -11 | 9 | 0.89* | G6PDH ctr=66*;TbHK1 rescreen=57*;p97 confirm=41*
O=C(CSc1nnc(COc2ccccc2)o1)NCCc1ccccc1 | -1 | -1 | 73* | 1 | -8 | -5 | nt | G6PDH ctr=-9;TbHK1 rescreen=-22
O=C1C(=O)c2ccc(-c3ccccc3)cc2-c2ccccc21 | 55 | 315* | -7 | 13 | -12 | -3 | 0.91*
COC(=O)c1ccc(NC(=O)CN2CCN(CCO)CC2)cc1 | -12 | nt | nt | nt | nt | nt | nt
Cc1oc2c(c1C(=O)c1ccccc1)C(=O)C(=O)c1ccccc1-2 | -11 | 374* | 13 | 31* | -16 | 1 | >50 | p97 confirm=29*
CC(=O)N(/N=C1\Sc2ccccc2C1=O)c1ccc(C)cc1C | -9 | 1 | 0 | 2 | -29 | 2 | nt
CCOC(=O)N1CCc2c(sc(NC(=O)CN(CC)CC)c2C#N)C1 | 0 | nt | 27 | 0 | -23 | nt | nt
CCOC(=O)N1CCN(c2cc(NCCC(=O)O)c3c4c(onc24)-c2ccccc2C3=O)CC1 | -11 | 141* | 5 | 5 | -7 | 0 | >50
CC(=O)C(C(C)=O)C1(O)C(=O)c2ccccc2C1=O | -4 | 88* | 4 | 7 | -10 | -3 | >50
CCCC(C)NC(=O)Cn1c(=O)c2c(ncn2CCC(C)C)n(Cc2ccccc2)c1=O (stereo not drawn) | -2 | nt | nt | nt | nt | nt | nt
COc1cccc(Oc2cncnc2-c2ccc(OC)cc2O)c1 | -16 | 60* | 29 | -5 | 10 | 0 | >50
Cn1c(SCC(=O)N2CCCc3ccccc32)nnc1-c1cccs1 | -2 | 0 | -5 | 3 | -25 | 4 | nt
CSc1cccc(NC(=O)c2cccc3cccnc23)c1 | 0 | nt | nt | nt | nt | nt | nt
O=C(NN=C1CCCC1)c1n[nH]c2c1CCCC2 | -18 | 68* | 6 | -5 | 0 | 2 | >50
CCC(c1nnc(SCC(=O)Nc2cc(S(C)(=O)=O)ccc2Cl)n1Cc1ccccc1)N(C)C (stereo not drawn) | -6 | nt | nt | nt | nt | nt | nt
CC1(C)CC(=O)C=C(N2CCNCC2)C1 | -2 | 73* | 4 | 4 | -26 | 0 | >50
CC1=CC(=O)c2c(O)ccc(O)c2C1=O | -7 | 1 | 8 | 14 | -14 | -3 | nt
CC(=O)N(/N=C1\Sc2ccccc2C1=O)c1ccccc1C | -10 | 381* | -4 | 18* | -5 | 4 | 19* | p97 confirm=25*
SMILES | pCIP destab | Redox H2O2 prof | TbHK1 inh | p97 inhibitor | Furin inh | HMGR II inh | DTT redox conf | others
CNc1nc(NCc2ccccc2)c2ccccc2n1 | -24 | nt | nt | nt | nt | nt | nt
O=C(NCC(=O)N(c1cccc(F)c1)C(C(=O)NC1CCCC1)c1ccncc1)c1cccs1 (stereo not drawn) | -7 | nt | nt | nt | nt | nt | nt
CN1CCN(NC(=O)c2cccc(C(F)(F)F)c2)CC1 | -3 | nt | -12 | 4 | -26 | nt | nt
Cc1nc(COc2ccccc2Cl)sc1-c1ccnc(N)n1 | -7 | nt | -21 | -2 | -17 | nt | nt
Cc1cc(C)c(S(=O)(=O)Nc2cc(SCC(=O)O)c(O)c3ccccc23)cc1C | -1 | 120* | 1 | 7 | -14 | 3 | >50
Cc1ccc(NC2=C/C(=N\S(=O)(=O)c3cccs3)c3ccccc3C2=O)c(C)c1 | nt | 323* | 3 | 9 | -25 | 9 | 18*
C/C(=C/CCC(C)[C@H]1CC[C@@]2(C)C3=C(CC[C@]12C)[C@@]1(C)CCC(=O)C(C)(C)[C@@H]1CC3)C(=O)O (stereo partly drawn) | -8 | 0 | 67* | -4 | -13 | 3 | nt | G6PDH ctr=-42;TbHK1 rescreen=86*
CC(=O)c1cnn(-c2c(Cl)cc(Cl)cc2Cl)c1C | -25 | nt | 2 | -4 | -5 | nt | nt
Cc1occc1-c1nnc(SCC(=O)N2CCOCC2)n1CCc1ccccc1 | -2 | 0 | 54* | 0 | -7 | 0 | nt | G6PDH ctr=-10;TbHK1 rescreen=-2
CCOc1ccc(NC(=S)Nc2ccc3nsnc3c2)cc1 | 0 | 127* | 19 | 33* | -13 | 2 | >50 | p97 confirm=30*
Oc1ccc(-c2onc(C(F)(F)F)c2-c2cscn2)c(O)c1 | -4 | 430* | -5 | -7 | -8 | 1 | >50
O=C1C=C(NCCN2CCOCC2)C(=O)c2cnccc21 | 6 | 176* | -3 | 13 | -17 | -7 | >50
COc1ccc(C(=O)N/N=C(\C)c2ccc3c(c2)C2C=CCC2C(c2ccccc2)N3)cc1 (stereo not drawn) | -1 | 0 | -23 | 0 | -11 | -6 | nt
O=C1CC(C(=O)NCc2ccccc2)C2(CCCC2)O1 (stereo not drawn) | -5 | 0 | 55* | -2 | -9 | -4 | nt | G6PDH ctr=1;TbHK1 rescreen=2
Cc1oc(-c2cccs2)[n+]([O-])c1C | -2 | 3 | -1 | 6 | -7 | -1 | nt
O=C(O)c1ccc(NC2=C/C(=N/S(=O)(=O)c3ccccc3)c3ccccc3C2=O)cc1 | 46 | 149* | -13 | 18* | 11 | -1 | 2.7* | p97 confirm=23*
C/C(=N/Nc1ccc(C(=O)O)cc1)c1ccc(O)c(O)c1O | 7 | 105* | 3 | 3 | 2 | 11* | >50
COc1cc(/C=C2/C(=O)N(c3ccc(C)c(C)c3)N=C2C)cc([N+](=O)[O-])c1O | -1 | nt | nt | nt | nt | nt | nt
